# What was measured:
# Assay type in all cases: functional
# [1] = biological target: Solute carrier family 2, facilitated glucose transporter member 1 (Homo sapiens) (UniProt P11166); assay: ST_JUDE_LEISH: Cytotoxicity at 2uM final concentration against transgenic Leishmania Mexicana promastigotes LmGLUT1 that are glucose transport deficient and complemented with the human glucose transporter GLUT1. Activity is measured by DNA content using SYBR green in vitro
# [2] = biological target: Hexose transporter 1 (Plasmodium falciparum) (UniProt O97467); assay: ST_JUDE_LEISH: Cytotoxicity at 2uM final concentration against transgenic Leishmania Mexicana promastigotes LmPfHT that are glucose transport deficient and complemented with the Plasmodium falciparum hexose transporter. Activity is measured by DNA content using SYBR green in vitro
# [3] = biological target: Glucose transporter (Leishmania mexicana) (UniProt O61059); assay: ST_JUDE_LEISH: Cytotoxicity at 2uM final concentration against transgenic Leishmania Mexicana promastigotes LmGT2 that are glucose transport deficient and complemented with the L. Mexicana glucose transporter 2. Activity is measured by DNA content using SYBR green in vitro
# Chain of Solute carrier family 2, facilitated glucose transporter member 1 (Homo sapiens) (P11166 whole entry): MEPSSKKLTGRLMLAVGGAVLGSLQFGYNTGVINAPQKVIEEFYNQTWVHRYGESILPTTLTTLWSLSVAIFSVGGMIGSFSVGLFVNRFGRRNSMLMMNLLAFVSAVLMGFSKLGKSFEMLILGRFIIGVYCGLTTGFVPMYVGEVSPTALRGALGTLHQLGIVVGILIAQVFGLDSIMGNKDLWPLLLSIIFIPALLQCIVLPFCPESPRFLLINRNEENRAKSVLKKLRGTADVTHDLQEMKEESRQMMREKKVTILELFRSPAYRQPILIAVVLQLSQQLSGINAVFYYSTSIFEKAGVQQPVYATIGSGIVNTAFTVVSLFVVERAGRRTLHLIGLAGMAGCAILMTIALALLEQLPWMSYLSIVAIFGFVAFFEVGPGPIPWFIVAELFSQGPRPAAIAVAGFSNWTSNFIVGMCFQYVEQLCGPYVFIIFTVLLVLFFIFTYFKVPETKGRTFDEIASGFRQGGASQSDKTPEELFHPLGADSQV
SMILES,inhibition [1] [%],inhibition [2] [%],inhibition [3] [%]
CNCC(C)(C)c1nc(-c2ccc(Cl)c(O)c2)c(-c2ccncc2)[nH]1,-1.98,-1.37,-3.28
CC(c1cccc(S(=O)(=O)NCc2cccc(C(F)(F)F)c2)c1)N1CCC(N2CCCCC2)CC1 (centres undefined),6.15,7.23,7.91
CC(=O)Nc1cccc(Nc2nccc(-c3c(-c4cccc(NC(=O)c5c(F)cccc5F)c4)nn4ncccc34)n2)c1,6.99,11,1.53
COc1cccc(CNCC(C)(C)c2nc(-c3ccc(Cl)c(O)c3)c(-c3ccncc3)[nH]2)c1,-1.42,-3.17,2.87
O=c1cc(NCCCNCc2ccc(Cl)c(Cl)c2)[nH]c2ccc(Oc3ccccc3)cc12,-1.41,-1.42,-0.72
COc1ccc2c(=NN=Cc3cccc(F)c3)cc(C)[nH]c2c1,-1.29,4.27,1.95
COc1cccc(Nc2nc(C)cc(Nc3cccc(C#N)c3)n2)c1,17.5,19.2,4.27
COc1ccccc1-c1nc2nc(N)nc(N)c2nc1-c1ccccc1OC,0.82,1.25,1.01
COc1ccc2nccc([C@@H](O)CN3CCC(NC(=O)c4ccc(C5(C(F)(F)F)N=N5)cc4)CC3)c2c1,14.3,24.5,40.7
O=C(C=Cc1ccc(Cl)c(Cl)c1)NCCCCCN1CCC(CCCNS(=O)(=O)c2ccc(F)cc2)CC1,1.12,-1.5,-0.43
CN1CCN(c2ccc(Nc3nccc(-c4cnn5ncccc45)n3)cc2Cl)CC1,90.6,95.1,83.8
Cc1cc2nc(-c3ccc(C(=O)NCc4ccc(Cl)c(Cl)c4)cc3)[nH]c2cc1C,4.77,4.64,2.9
COc1ccc2nccc([C@@H](O)CN3CCC(NCCOc4ccccc4C(F)(F)F)CC3)c2c1,0.68,2.17,2.28
COc1cc(NC2=NS(=O)(=O)c3cc(Cl)ccc3N2C)cc(OC)c1OC,6.86,6.41,7.53
C=C1C(C(=O)OCC)=CN(CC)c2cc(O[C@@H]3CCN(C(=O)OC(C)(C)C)C3)ccc21,6.89,5.44,6.99
OC1CCC(Nc2ccc3ncc(-c4ccc(Cl)cc4)n3n2)CC1 (centres undefined),8.13,3.98,4.08
CCCCCCc1c(C)nc2cc(OC)ccc2c1O,3.2,5.49,2.87
CCCCn1c(=N)c(C(=O)NCc2cccnc2)cc2c(=O)n3cccc(C)c3nc21,4.38,5.85,2.74

# Source: ChEMBL document CHEMBL3433997, “St. Jude Leishmania screening dataset” (2016)
